Test results published in ChEMBL document CHEMBL4513146, “CO-ADD screening of Karazin Kharkiv National University (Ukraine) compounds”.
Potency and affinity values are given separately.

Key:
Staphylococcus aureus = conditions: Concentration 32 ug.mL-1;; ASSAY_TEST Inhibition of Bacterial Growth; detection method Absorption (OD600); MEDIA CAMHB; plate type 384well; NBS; CORNING #3640; time 18 hr
Escherichia coli = conditions: Concentration 32 ug.mL-1;; ASSAY_TEST Inhibition of Bacterial Growth; detection method Absorption (OD600); MEDIA CAMHB; plate type 384well; NBS; CORNING #3640; time 18 hr

Row | SMILES | Inhibition (Staphylococcus aureus) | Inhibition (Escherichia coli)
1 | CSc1cccc(NC(=O)Cn2nc3ccc(SC4CCCCC4)nn3c2=O)c1 | -9.19% | -2.76%
2 | Cc1nnc2ccc(S(=O)(=O)N(Cc3ccccc3F)c3ccc(F)c(F)c3)cn12 | 3.86% | -6.57%
3 | Cc1cc2nn(CC(=O)Nc3ccccc3F)c(=O)n2c(Nc2ccc(C)c(F)c2)n1 | -7.63% | -14.62%
4 | COC(=O)c1ccc(NC(=O)Cn2nc3ccc(S(=O)(=O)C4CCCCC4)nn3c2=O)cc1 | 8.6% | -7.53%
5 | Cc1ccccc1Cn1nc2c(=O)n(-c3cccc(Cl)c3C)ccn2c1=O | -10.1% | -10.57%
6 | CCc1ccccc1Sc1nccn2c(=O)n(CC(=O)Nc3ccc(OC)cc3)nc12 | -2.16% | -10.01%
7 | CCOc1ccccc1NC(=O)Cn1nc2c(Oc3cccc(OC)c3)nccn2c1=O | 11.72% | -4.66%
8 | CC(C)c1ccc(N(Cc2ccc(Cl)cc2)S(=O)(=O)c2cccn3cnnc23)cc1 | 8.06% | 3.76%
9 | COc1ccc(NC(=O)Cn2nc3c4cc(-c5ccc(C)cc5)nn4ccn3c2=O)c(OC)c1 | 1.08% | -1.29%
10 | CCOc1cccc(CNC(=O)CCc2nnc3ccc(-c4ccc(C)cc4)nn23)c1 | -1.51% | -5.83%
11 | COc1ccc(-c2cc3c4nnc(SCC(=O)Nc5cc(F)ccc5C)n4ccn3n2)cc1 | -23.41% | -20.36%
12 | COc1ccc(N(Cc2cccc(OC)c2)S(=O)(=O)c2ccc3nnc(C)n3c2)cc1 | -9.05% | 0.15%
13 | CCOc1ccc(NC(=O)Cn2nc3c(Oc4cccc(OC)c4)nccn3c2=O)cc1 | 13.11% | 1.75%
14 | O=c1c2nnc(SCc3ccccc3F)n2ccn1-c1ccc(Br)cc1 | 14.85% | -2.34%
15 | CCOC(=O)c1ccccc1NC(=O)Cn1nc2c(Oc3ccc(C)cc3)nccn2c1=O | -14.8% | -17.92%
16 | CCc1nnc2c(S(=O)(=O)N(Cc3cccc(C)c3)c3cccc(Cl)c3)cccn12 | 2.53% | -7.38%
17 | CC(C)c1nnc2c(=O)n(CC(=O)Nc3ccc(Br)cc3)c3ccccc3n12 | 9.7% | 7.11%
18 | COC(=O)c1ccc(NC(=O)Cn2nc3c4cc(-c5ccc(OC)cc5)nn4ccn3c2=O)cc1 | 11.91% | 3.86%
19 | O=C(Cn1nc2c(Oc3ccccc3)nc3ccccc3n2c1=O)Nc1ccc2c(c1)OCO2 | 13.59% | 2.6%
20 | Cc1cc(C)cc(N(Cc2ccc(F)cc2)S(=O)(=O)c2cccn3c(C)nnc23)c1 | -7.01% | -9.2%
21 | COc1ccc(NC(=O)Cn2nc3c(Oc4cccc(OC)c4)nccn3c2=O)cc1 | 14.33% | -3.37%
22 | CCOc1ccc(-n2ccn3c(SCC#N)nnc3c2=O)cc1 | 8.92% | 2.37%
23 | COc1cccc(Oc2nccn3c(=O)n(CC(=O)Nc4cccc(Br)c4)nc23)c1 | 9.05% | -6.35%
24 | Cc1ccc(Sc2nccn3c(=O)n(CC(=O)Nc4cccc(Cl)c4)nc23)c(C)c1 | 9.86% | -3.61%

Row | SMILES | Inhibition (Staphylococcus aureus) | Inhibition (Escherichia coli)
25 | O=c1c2nnc(SCc3ccc(Cl)cc3)n2ccn1-c1ccc(F)cc1 | 4.01% | 2.84%
26 | Cc1cc(C)cc(NC(=O)Cn2nc3ccc(-c4ccc(C)c(C)c4)nn3c2=O)c1 | 1.36% | -7.85%
27 | Cc1cccc(CN(c2cccc(Cl)c2)S(=O)(=O)c2cccn3c(C)nnc23)c1 | 9.05% | -5.75%
28 | CCOC(=O)c1ccccc1NC(=O)Cn1nc2ccc(Sc3ccc(C)cc3)nn2c1=O | 14.05% | 1.21%
29 | COc1cc(NC(=O)Cn2nc3c(N4CCCC(C)C4)nccn3c2=O)cc(OC)c1 (configuration not stated) | -12.69% | -14.56%
30 | Cc1ccc(C)c(S(=O)(=O)Nc2ccc3nncn3n2)c1 | 15.24% | 1.21%
31 | O=C(Cn1nc2c(Sc3ccccc3)nccn2c1=O)Nc1cc(F)ccc1F | 0.01% | -13.52%
32 | O=C(Cn1nc2ccc(C(=O)NCc3ccccc3)cn2c1=O)Nc1ccc(Br)cc1 | 3.47% | -7.68%
33 | COc1ccc(NC(=O)Cn2nc3c(Sc4cccc(C)c4)nccn3c2=O)cc1Cl | -3.33% | -13.54%
34 | Cc1cc(C)cc(NC(=O)Cn2nc3ccc(SCc4ccc(Cl)cc4)nn3c2=O)c1 | -7.67% | -11.38%
35 | O=c1c2nn(Cc3ccccc3F)c(=O)n2ccn1-c1ccccc1 | 4.1% | -4.13%
36 | CN(C(=O)Cn1nc2n(Cc3cccs3)c(=O)c3sccc3n2c1=O)c1ccccc1 | -14.76% | -16.81%
37 | Cc1ccccc1NC(=O)Cn1nc2ccc(SC3CCCCC3)nn2c1=O | 2.21% | -7.39%
38 | COc1cccc(NC(=O)Cn2nc3c4c5c(sc4ncn3c2=O)CCCC5)c1 | 2.27% | -1.99%
39 | COc1ccc(-c2cc3c4nn(CC(=O)Nc5cc(OC)ccc5OC)c(=O)n4ccn3n2)cc1 | 5.8% | 4.02%
40 | CC(C)c1nnc2c(SCC(=O)Nc3ccccc3C(F)(F)F)nc3ccccc3n12 | 6.66% | -3.21%
41 | CCCCn1c(=O)c2sccc2n2c(=O)n(CC(=O)c3ccc(OC)c(OC)c3)nc12 | 13.6% | 0.21%
42 | CCCCOc1ccc(-c2cc3c4nnc(SCC(=O)N(C)c5ccc(F)cc5)n4ccn3n2)cc1 | -20.91% | -5.6%
43 | O=C(CCc1nnc2ccc(-c3ccc(Cl)cc3)nn12)NCc1ccc(F)cc1Cl | 11.56% | -1.56%
44 | COc1cccc(CSc2nnc3c(=O)n(-c4ccccc4OC)ccn23)c1 | -2.45% | 1.01%
45 | COc1ccc(N(Cc2cccc(Cl)c2)S(=O)(=O)c2ccc3nnc(C)n3c2)cc1 | 13.9% | 0.81%
46 | COc1ccc(OC)c(NC(=O)Cn2nc3c(Sc4ccccc4)nc4ccccc4n3c2=O)c1 | 6.17% | -0.83%
47 | Cc1cccc(NC(=O)Cn2nc3c(Sc4ccccc4)nccn3c2=O)c1 | -16.15% | -1.95%
48 | COc1ccc(NC(=O)Cn2nc3c4cc(-c5ccc(Cl)cc5)nn4ccn3c2=O)c(OC)c1 | 9.6% | 5.1%

Row | SMILES | Inhibition (Staphylococcus aureus) | Inhibition (Escherichia coli)
49 | COc1ccccc1NC(=O)Cn1nc2c(SC3CCCCC3)nccn2c1=O | -13.71% | -14.54%
50 | Cc1ccc(N(Cc2cc(F)cc(F)c2)S(=O)(=O)c2cccn3c(C)nnc23)cc1 | 11.96% | -4.21%
51 | O=C(CSc1nc2ccccc2n2cnnc12)Nc1ccc2c(c1)OCCO2 | 6.86% | 5.63%
52 | COc1ccc(NC(=O)Cn2nc3c(N4CCCC(C)C4)nccn3c2=O)cc1OC (configuration not stated) | -18.12% | -13.91%
53 | Cc1ccc(Cl)cc1NC(=O)CSc1nnc2n(CC3CCCO3)c(=O)c3sccc3n12 (configuration not stated) | 8.22% | -0.5%
54 | COc1ccc(NC(=O)c2ccc3nn(CC(=O)Nc4ccc(C(F)(F)F)cc4)c(=O)n3c2)cc1 | 9.76% | -5.89%
55 | CC(=O)c1ccc(NC(=O)Cn2c(=O)c3nnc(C(C)C)n3c3ccccc32)cc1 | 5.44% | -3.86%
56 | O=C(Cn1nc2c(SC3CCCCC3)nccn2c1=O)Nc1ccc(Br)cc1 | 7.56% | -4.82%
57 | Cc1ccc(-c2cc3c4nn(CC(=O)NCc5ccc(Cl)cc5)c(=O)n4ccn3n2)cc1C | 6.87% | 6.43%
58 | CCc1ccccc1Sc1nccn2c(=O)n(CC(=O)Nc3cccc(Br)c3)nc12 | 8.83% | 2.3%
59 | COC(=O)c1ccccc1NC(=O)Cn1nc2c(Oc3ccccc3C)nccn2c1=O | 4.43% | -5.27%
60 | COC(=O)c1ccc(NC(=O)Cn2nc3c4cc(-c5ccc(Cl)cc5)nn4ccn3c2=O)cc1 | 1.97% | 4.04%
61 | Cc1ccc(NC(=O)Cn2nc3c4cc(-c5ccc(C)c(C)c5)nn4ccn3c2=O)cc1C | 0.99% | -7.36%
62 | CCCCn1c(=O)c2sccc2n2c(=O)n(CC(=O)N3CCCC(C(=O)OCC)C3)nc12 (configuration not stated) | 0.89% | -5.26%
63 | N#CCn1nc2n(Cc3ccccc3)c(=O)c3ccc(C(=O)NC4CCCCC4)cc3n2c1=O | -2.91% | -12.22%
64 | O=S(=O)(c1ccc2nncn2c1)N(Cc1ccccc1F)c1ccc2c(c1)OCO2 | 12.13% | -4.11%
65 | COc1ccc(N(Cc2cccc(F)c2)S(=O)(=O)c2ccc3nncn3c2)cc1 | -9.11% | 1.35%
66 | O=c1c2nn(Cc3ccccc3Cl)c(=O)n2ccn1-c1ccccc1 | -1.67% | -5.84%
67 | Cc1ccc(-c2ccc3nnc(CCC(=O)NCc4cccc(Br)c4)n3n2)cc1C | 4.83% | -5.02%
68 | CC(C)CCn1c(=O)c2ccc(C(=O)NC3CCCCC3)cc2n2c(=S)[nH]nc12 | -4.78% | -9.84%
69 | CCc1nnc2c(=O)n(CC(=O)Nc3ccc(C(C)C)cc3)c3ccccc3n12 | 12.36% | 0.11%
70 | Cc1ccc(NC(=O)Cn2nc3c(Sc4ccccc4)nc4ccccc4n3c2=O)cc1C | -2.53% | -4.65%
71 | CSc1cccc(NC(=O)Cn2nc3c(Oc4cc(C)cc(C)c4)nccn3c2=O)c1 | 3.38% | -5.29%
